Results taken from PubChem BioAssay AID504378 (National Center for Advancing Translational Sciences (NCATS), 2011).
Results filed as inconclusive are left out. The source made the active and inactive calls. Calls follow the shape of the dose curve; as a rule, active = well fitted curve in the direction sought with a large enough effect; inconclusive = small, poorly fitted or top-dose-only effect, or another doubt; inactive = no such curve, though single readings can be large or run the other way.

assay: qHTS Assay for Compounds Blocking the Interaction Between CBF-beta and RUNX1 for the Treatment of Acute Myeloid Leukemia: SAR for Probe with Orthogonal Assay; details: ME-1 cells viability, ATPlite luminescence, 48 h; series mostly up to 82.4 µM
Description: NIH Chemical Genomics Center [NCGC] NIH Molecular Libraries Probe Production centers Network [MLPCN] MLPCN Grant: X01MH083259-01 Assay Submitter (PI): Paul Liu NCGC Assay Overview: Core Binding Factor (CBF) abnormalities are associated with 20-25% of all acute myeloid leukemias (AML), of which 5-10% are further sub classified as acute myelomonocytic leukemia with eosinophilia, also known as M4Eo in the FAB classification scheme. This subtype of leukemia is usually associated with chromosome 16 inversion (p13:q22). Chromosome 16 inversion results in formation of the fusion oncogene CBFB-MYH11, which encodes the fusion protein CBF-beta-SMMHC. […] It has been hypothesized that the interference of CBF-beta and RUNX1 binding could have therapeutic implications for patients with CBF mediated leukemias. We developed a CBF-beta and RUNX1 binding assay in AlphaScreenTM format and optimized it for high throughput screening to search for inhibitors. The goal of this project is to screen MLPCN's compound collection (MLSMR) for identifying the inhibitors of the interaction between CBF-beta and RUNX1 proteins as research probes. If these probes work well in the animal models, the ultimate goal of this project is to development a new drug treatment for this disease. This assay can not be used to assess how apparent inhibitors interfere with protein binding, and whether inhibitors specifically bind to either protein. Disruption of this protein-protein interaction, through any mechanism, is the intended target activity. The present data set was run to confirm the activity of hits from the primary screen using an orthogonal assay technology for measuring protein-protein interaction disruption.
NCGC Assay protocol: ME-1 suspension cells were grown in T225 flasks to 80% density under a standard cell culture condition (ATCC) using Dulbecco's Modified Eagle Medium (DMEM) + 10% fetal bovine serum, harvested in OPTI-MEM (phenol free) + 10% FBS. Seeded at 500 cells/well in 5uL medium into 1536-well white solid-bottom plates using Multidrop Combi dispenser, and incubated the plates at 37 C with 5% CO2 and 95% humidity for 2 hours prior to pinning compound. Subsequently, 23 nL/well compound solutions or DMSO controls were dispensed to the assay plates via a pintool workstation. Plates were then transferred to 37 C with 5% CO2 and 95% humidity for 48 hours, and then ATP content was measured following the addition of 4uL/well of ATPlite reagent and a 20 min incubation on a ViewLux plate reader. Keywords: MLSMR, MLPCN, NIH Roadmap, qHTS, NCGC, Core binding factor, CBF, CBF-beta, Acute myeloid leukemia

| SMILES | outcome |
| --- | --- |
| N[C@@H](CC(=O)O)C(=O)Nc1ccc(Cl)cc1C(=O)c1ccc[nH]1 | inactive |
| C[C@H](N)C(=O)Nc1ccc(Cl)cc1C(=O)c1ccc[nH]1 | inactive |
| CCC(=O)Nc1ccc(Cl)cc1C(=O)c1ccc[nH]1 | inactive |
| CN(C)CC(=O)Nc1ccc(Cl)cc1C(=O)c1ccc[nH]1 | inactive |
| NCCCC[C@H](N)C(=O)Nc1ccc(Cl)cc1C(=O)c1ccc[nH]1 | inactive |
| NC(=O)C[C@H](N)C(=O)Nc1ccc(Cl)cc1C(=O)c1ccc[nH]1 | inactive |
| NCC(=O)Nc1ccc(Cl)cc1C(=O)c1ccc[nH]1 | inactive |
| Nc1ccc(Cl)cc1C(=O)c1ccc[nH]1 | inactive |
| NCCC(=O)Nc1ccc(Cl)cc1C(=O)c1ccc[nH]1 | inactive |
| CC(C)(N)C(=O)Nc1ccc(Cl)cc1C(=O)c1ccc[nH]1 | inactive |
| NCCCC(=O)Nc1ccc(Cl)cc1C(=O)c1ccc[nH]1 | inactive |
| N[C@@H](CO)C(=O)Nc1ccc(Cl)cc1C(=O)c1ccc[nH]1 | inactive |
| NC(N)=NCCC[C@H](N)C(=O)Nc1ccc(Cl)cc1C(=O)c1ccc[nH]1 | inactive |
| CC(C)[C@H](N)C(=O)Nc1ccc(Cl)cc1C(=O)c1ccc[nH]1 | inactive |
| N[C@H](Cc1ccccc1)C(=O)Nc1ccc(Cl)cc1C(=O)c1ccc[nH]1 | inactive |
| O=C(c1ccc[nH]1)c1cc(Cl)ccc1NC(=O)[C@@H]1CCCN1 | inactive |
| C[C@@H](N)C(=O)Nc1ccc(Cl)cc1C(=O)c1ccc[nH]1 | inactive |
| CCc1sc(N)nc1-c1ccc(OC)cc1 | inactive |
| CC(=O)Nc1ccc(Cl)cc1C(=O)c1ccc[nH]1 | inactive |
| CNCc1nc(-c2ccc[nH]2)c2cc(Cl)ccc2n1 | inactive |
| CNCC(=O)Nc1ccc(Cl)cc1C(=O)c1ccc[nH]1 | inactive |
| N[C@@H](CCC(=O)O)C(=O)Nc1ccc(Cl)cc1C(=O)c1ccc[nH]1 | inactive |
| N[C@H](C(=O)Nc1ccc(Cl)cc1C(=O)c1ccc[nH]1)c1ccccc1 | inactive |
| NCCCCC(=O)Nc1ccc(Cl)cc1C(=O)c1ccc[nH]1 | inactive |
| N[C@@H](Cc1ccccc1)C(=O)Nc1ccc(Cl)cc1C(=O)c1ccc[nH]1 | inactive |
